Screens deposited in PubChem BioAssay by National Center for Advancing Translational Sciences (NCATS).
Rows were chosen to be rich in hits. Some 2.4% of all compounds tested hit in one or more screens of this group.
D2 ag-1: activates the human D2 dopamine receptor; DiscoveRx PathHunter D2 beta-arrestin, luminescence, 90 min; 100% = 57 uM dopamine signal; activation, % (no concentration beside the values); actives 0.084% (n = 360,000); in the data active = activation above about 40%
Target sequence (P14416 whole entry, looked up): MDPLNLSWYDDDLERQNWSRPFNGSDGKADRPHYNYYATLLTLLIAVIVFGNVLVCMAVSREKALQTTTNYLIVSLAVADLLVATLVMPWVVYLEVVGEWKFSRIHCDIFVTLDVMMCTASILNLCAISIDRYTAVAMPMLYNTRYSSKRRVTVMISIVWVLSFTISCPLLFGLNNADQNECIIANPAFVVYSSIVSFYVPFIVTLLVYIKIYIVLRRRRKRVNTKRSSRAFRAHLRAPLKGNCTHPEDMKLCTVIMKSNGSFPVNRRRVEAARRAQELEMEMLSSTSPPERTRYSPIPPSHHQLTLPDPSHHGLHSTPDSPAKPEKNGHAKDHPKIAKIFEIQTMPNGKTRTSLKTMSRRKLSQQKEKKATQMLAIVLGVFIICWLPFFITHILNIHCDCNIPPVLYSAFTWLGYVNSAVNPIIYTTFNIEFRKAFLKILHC
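Agonist mode: compounds alone added to overnight-plated D2 PathHunter cells for 90 min at 37 C, with 57 uM final dopamine (EC100) defining full response. Beta-arrestin recruitment detected by chemiluminescent reagent, read after 1 h at ambient temperature.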
D2 ag-2: D2 dopamine receptor (human) agonism | P14416 | HEK293 T-REx D2 cells, calcium flux agonist mode | activation, % at 2 µM | actives 0.53% (n = 340,000) | AID 485358;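 active = activation over 3 SD above normal in the single-dose calcium agonist read, cut at about 30% in these data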; note: 0% is about no effect
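HEK293 Trex D2 cells, tetracycline-induced, o/n 30 C 5% CO2; no-wash Ca dye, RT 30–90 min; 10-cycle baseline, 23 nl cpd added, kinetic Ca read 180 s; agonist hits = positive Ca response.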
D2 PAM-1: human D2 receptor positive allosteric modulation | P14416 | DiscoveRx D2 beta-arrestin cells, luminescence, 90 min; 100% = 57 uM dopamine signal | potentiation, % (concentration not given with the values) | actives 0.23% (n = 360,000); in the data active = potentiation above about 50%
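D2 cells co-treated with compound plus 50 nM dopamine (EC20) for 90 min at 37 deg C to detect potentiation. Beta-arrestin recruitment was read as enzyme-fragment luminescence after 1 h at ambient temperature. Full response was set by 57 uM dopamine.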
D2 antagonist: antagonizes the human D2 dopamine receptor; HEK293 TREx D2 cells, calcium flux, dopamine EC80; actives 2% (n = 340,000); inhibition, % at 10 µM; P14416; AID 485344; in the data active = inhibition above about 30%; inactive = below that, where a call was filed; note: 0% is about no effect
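Calcium flux kinetic readout in an inducible HEK293 TREx D2 line plated overnight at 30 C. After 180 s compound exposure, an EC80 dopamine challenge follows with another 180 s kinetic read to detect antagonism.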
D2 PAM-2: positive allosteric modulators of human D2 dopamine receptor. actives 0.34% (n = 340,000). P14416. AID 485347. potentiation, % at 10 µM. HEK293 T-REx D2, calcium flux, EC20 dopamine potentiation;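 active = potentiation over 3 SD above the plate norm, cut at about 30% in these data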; note: 0% is about no effect
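Tetracycline-induced HEK293 T-REx cells force-coupled to calcium signalling expressed D2; compounds were pin-added after a 10 s baseline, read kinetically 180 s, then an EC20 dopamine challenge followed with a further 180 s calcium read.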
An asterisk follows results filed as active.

Results for Cc1cccc(-n2c(-c3ccco3)nc3nc4ccccc4nc32)c1 ?
D2 ag-2: -1; D2 antagonist: 70*; D2 PAM-2: -3

What do the screens show for `S=c1[nH]nc(-c2ccco2)n1Cc1ccccc1`?
D2 ag-1: 0; D2 ag-2: -2; D2 PAM-1: -10; D2 antagonist: 6; D2 PAM-2: 11

What do the screens show for `CCC(=O)Nc1ccccc1Nc1cc(C#N)c(C#N)cc1[N+](=O)[O-]`?
D2 ag-1: 10; D2 ag-2: -1; D2 PAM-1: 74*; D2 antagonist: 8; D2 PAM-2: -3

What do the screens show for `Cc1ccc(NC(=O)CCNC(=O)c2ccco2)cc1Cl`?
D2 ag-1: -4; D2 ag-2: 0; D2 PAM-1: -5; D2 antagonist: 36*; D2 PAM-2: -1

What do the screens show for `O=C(CN1CCCC(O)C1)N1c2ccccc2Sc2ccc(C(F)(F)F)cc21` (stereo not given)?
D2 ag-1: -4; D2 ag-2: 1; D2 PAM-1: -1; D2 antagonist: 1; D2 PAM-2: -4

Results for CC(C)(Oc1ccc(Cl)cc1)C(=O)N1CCN(c2ccccn2)CC1 ?
D2 ag-1: -3; D2 ag-2: -1; D2 PAM-1: -20; D2 antagonist: 43*; D2 PAM-2: 2

What do the screens show for `CCOc1ccc(N2CC(O)(c3ccc(F)cc3)[N+]3=C2CCCC3)cc1` (stereo not given)?
D2 ag-1: -2; D2 ag-2: 2; D2 PAM-1: -14; D2 antagonist: 30*; D2 PAM-2: -26

How did CCCNC(=O)CS(=O)(=O)Cc1nc(-c2ccccc2C)oc1C do in these assays?
D2 ag-1: -3; D2 ag-2: 0; D2 PAM-1: -3; D2 antagonist: 40*; D2 PAM-2: 6

What do the screens show for `COc1cc(NC(=O)c2ccccc2OCc2ccccc2)cc(OC)c1OC`?
D2 ag-1: 0; D2 ag-2: -1; D2 PAM-1: 56*; D2 antagonist: -4; D2 PAM-2: -7

Results for Cc1cc(C)c2nc(N3CCCC(C(=O)NCc4cccc(Cl)c4)C3)sc2c1 (stereo not given) ?
D2 ag-2: 0; D2 PAM-2: 16

How did CCS(=O)(=O)Nc1cccc(C2=NN(S(=O)(=O)c3ccc(F)cc3)C(c3cccs3)C2)c1 (stereo not given) do in these assays?
D2 ag-1: -2; D2 ag-2: 4; D2 PAM-1: -6; D2 antagonist: 4; D2 PAM-2: -1

Results for COc1ccc(N2CCN(c3nc(Cl)nc(Nc4ccc(F)cc4)n3)CC2)cc1 ?
D2 ag-1: 0; D2 ag-2: 4; D2 PAM-1: -1; D2 antagonist: 4; D2 PAM-2: 1

How did CCS(=O)(=O)N1CC(=O)N(c2ccc(C)c(C)c2)C(C)(C(=O)NC2CCCCC2)C1 (stereo not given) do in these assays?
D2 ag-2: 1; D2 PAM-2: -6

What do the screens show for `Cc1ccccc1NC(=O)Cn1nc(C)n2cccc2c1=O`?
D2 ag-1: 1; D2 ag-2: 0; D2 PAM-1: 2; D2 antagonist: 17; D2 PAM-2: -6

Results for Cc1cc(C)n(CCOc2nonc2N)n1 ?
D2 ag-1: 0; D2 ag-2: 1; D2 PAM-1: 6; D2 antagonist: 34*; D2 PAM-2: -7

How did CCc1ccc(C2c3c(oc4ccc(F)cc4c3=O)C(=O)N2c2nc(C)c(C(=O)OC)s2)cc1 (stereo not given) do in these assays?
D2 ag-2: 0; D2 PAM-2: 3

What do the screens show for `COc1ccc(NC(=O)CN2CCN(c3ccc(F)cc3)CC2)cc1Cl`?
D2 ag-1: -3; D2 ag-2: 1; D2 PAM-1: -20; D2 antagonist: 5; D2 PAM-2: -4

How did CC(C)OC(=O)c1c(NC(=O)CCC(=O)O)sc2c1CCCCC2 do in these assays?
D2 ag-1: -2; D2 ag-2: 1; D2 PAM-1: -10; D2 antagonist: 3; D2 PAM-2: 7

How did COC(=O)c1ccc(NC(=O)N2CCc3c([nH]c4ccccc34)C2c2ccc(C)cc2)cc1 (stereo not given) do in these assays?
D2 ag-2: -1; D2 PAM-2: 7

What do the screens show for `Cc1cc(Cl)ccc1NC(=O)C1CCN(S(=O)(=O)c2ccc3[nH]c(=O)ccc3c2)CC1`?
D2 PAM-2: 10

How did CN1CCN(c2nc(C#N)cc(-c3ccccc3)n2)CC1 do in these assays?
D2 ag-1: -2; D2 ag-2: 0; D2 PAM-1: -38; D2 antagonist: 22; D2 PAM-2: 5

Results for CS(=O)(=O)N1CCC(C(=O)N2CCN(c3cccc(Cl)c3)CC2)CC1 ?
D2 ag-1: 3; D2 ag-2: 0; D2 PAM-1: -4; D2 antagonist: 7

How did O=C(Nc1ccccc1)Nc1ccccc1Br do in these assays?
D2 ag-1: 2; D2 ag-2: -4; D2 PAM-1: -4; D2 antagonist: 42*; D2 PAM-2: 1

What do the screens show for `Clc1cccc(-c2ccc(CNCCCN3CCOCC3)o2)c1`?
D2 ag-1: -3; D2 ag-2: -1; D2 PAM-1: -20; D2 antagonist: 92*; D2 PAM-2: -21

Results for Cc1ccc(NC(=O)Cc2ccc(-n3c(C)nc4cccnc43)cc2)c(Cl)c1 ?
D2 ag-2: 0; D2 PAM-2: 6

How did COc1cccc(-c2nc(NC(C)C)c3ccccc3n2)c1O do in these assays?
D2 ag-1: 0; D2 ag-2: 12; D2 PAM-1: 12; D2 antagonist: 32*; D2 PAM-2: 10

What do the screens show for `CCN1CCN(S(=O)(=O)c2ccc(Cl)c(C(=O)NC3CCCC3)c2)CC1`?
D2 ag-1: 3; D2 ag-2: 0; D2 PAM-1: -6; D2 antagonist: 47*; D2 PAM-2: -7

Results for O=C(CN(CCN1CCOCC1)C(=O)Cn1nnc(-c2ccc(F)cc2)n1)NC1CCCCC1 ?
D2 ag-1: -4; D2 ag-2: 1; D2 PAM-1: -6; D2 antagonist: 71*; D2 PAM-2: 6

What do the screens show for `COc1cc(-c2nnc(SCCOc3ccc(Cl)cc3)o2)cc(OC)c1OC`?
D2 ag-2: -1; D2 PAM-2: 19

Results for O=C(NC(=O)N1CCCCCC1)c1ccc(Cl)cc1 ?
D2 ag-1: -1; D2 ag-2: 0; D2 PAM-1: -5; D2 antagonist: 32*; D2 PAM-2: 3

What do the screens show for `O=C(CSc1nnc(-c2ccccc2)c(-c2ccccc2)n1)N1CCc2ccccc21`?
D2 ag-1: 0; D2 ag-2: -1; D2 PAM-1: -4; D2 antagonist: 69*; D2 PAM-2: -2

What do the screens show for `CC(C)=C1C2CCC1C1C(=O)N(NC(=O)COc3ccc(C(C)(C)C)cc3)C(=O)C21` (stereo not given)?
D2 ag-1: -2; D2 ag-2: 0; D2 PAM-1: -9; D2 antagonist: 32*; D2 PAM-2: 3
